Results filed as inconclusive are left out. Active and inactive are the calls of the source. How the source made its calls, unless noted: active means hit-call score of the fitted dose curve at least 0.9, where 1 is the maximum; inactive means score below 0.9.
Key:
[1] = target: Transcription factor Sp1 (Homo sapiens) (UniProt P08047); test: ATG_Sp1_CIS: Attagene CIS-FACTORIAL HepG2 Assay for human Specificity Protein 1 (Sp1) (AID 2282961); details: HepG2 Sp1 cis-reporter transcription, actives raise or lower the signal
Outline: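 HepG2 cells transiently transfected with multiplexed cis-regulated reporter constructs, chemical exposure 24 h. Reporter mRNA quantified by RT-PCR with capillary electrophoresis; bidirectional fit relative to DMSO.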

[2] = ATG_SREBP_CIS: Attagene CIS-FACTORIAL HepG2 Assay for human Sterol Regulatory Element Binding (SREBP) (AID 2282962); details: HepG2 Attagene cis-factorial SREBP reporter, mRNA; actives raise or lower the signal
Outline: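 HepG2 cells transiently transfected with multiplexed cis-element reporter units report endogenous transcription factor activity. After 24 h of chemical exposure, reporter mRNA was quantified by RT-PCR, 6-FAM labelling, HpaI digestion and capillary electrophoresis; bidirectional fits used DMSO as baseline.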

[3] = target: Signal transducer and activator of transcription 3 (Homo sapiens) (UniProt P40763); test: ATG_STAT3_CIS: Attagene CIS-FACTORIAL HepG2 Assay for human Signal Transducer and Activator of Transcription 3 (STAT3) (AID 2282963); details: HepG2, Attagene cis-factorial STAT3 reporter transcription; actives raise or lower the signal
Outline: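 HepG2 cells transiently transfected with cis-element-driven multiple reporter transcription units; after 24 h chemical exposure, reporter mRNA measured by RT-PCR, 6-FAM primer-extension labelling, HpaI digestion and capillary electrophoresis. Bidirectional fitting versus DMSO baseline.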

[4] = ATG_TA_CIS: Attagene CIS-FACTORIAL HepG2 Assay for human TA Basal Promoter (AID 2282964); details: HepG2 Attagene CIS-factorial TA basal promoter reporter; actives raise or lower the signal
Outline: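 Multiplexed mRNA reporter assay, HepG2, 24 h. Reporter cDNA amplified, 6-FAM primer-extended, HpaI-cut, CE-sized; DMSO = negative control and baseline.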

[5] = ATG_TCF_b_cat_CIS: Attagene CIS-FACTORIAL HepG2 Assay for human T-Cell-Factor with beta-catenin (TCF/b-cat) (AID 2282965); details: HepG2 TCF/beta-catenin cis-reporter transcription, actives raise or lower the signal
Outline: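 Using capillary electrophoresis as the read-out, labelled reporter cDNA fragments from transiently transfected HepG2 were sized and quantified. Exposure lasted 24 hours; activity in either direction was referenced to DMSO.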

[6] = ATG_TAL_CIS: Attagene CIS-FACTORIAL HepG2 Assay for human TAL Basal Promoter (AID 2282966); details: HepG2 Attagene cis-factorial TAL promoter reporter; actives raise or lower the signal;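 further: background control endpoint measuring basal TAL promoter reporter mRNA not a specific factor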
Outline: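 HepG2 cells were transiently transfected with promoter-driven multiplexed reporter units and dosed for 24 h. Reporter mRNA was measured by RT-PCR with capillary electrophoresis fluorescence; bidirectional fits used DMSO as baseline, serving as a background control.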

[7] = ATG_TGFb_CIS: Attagene CIS-FACTORIAL HepG2 Assay for human Transforming Growth Factor (TGF) (AID 2282967); details: HepG2 Attagene CIS TGFb reporter, mRNA transcription; actives raise or lower the signal
Outline: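 Transcript-level reporter readout: HepG2 transfectants, 24 h exposure, RNA to cDNA, reporter-specific PCR, fluorescent primer extension, capillary sizing against ROX standards. Gain- or loss-of-signal relative to DMSO.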

[8] = ATG_VDRE_CIS: Attagene CIS-FACTORIAL HepG2 Assay for human Vitamin D Receptor Element (VDRE) (AID 2282968); details: HepG2 VDRE cis-reporter transcription, actives raise or lower the signal
Outline: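 HepG2 cells transiently transfected with cis-element reporter units, dosed 24 h; reporter mRNA measured by RT-PCR, 6-FAM labeling, HpaI digestion and capillary electrophoresis. Activity fitted bidirectionally against DMSO baseline.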

[9] = target: Nuclear receptor subfamily 1 group I member 3 (Homo sapiens) (UniProt Q14994); test: ATG_CAR_TRANS: Attagene TRANS-FACTORIAL HepG2 Assay for human Constitutive Androstane Receptor (CAR) (AID 2282969; active means hit-call score of the fitted dose curve at least 0.9, where 1 is the maximum;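 further: activators raise reporter mRNA above DMSO so AC50 marks induction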); details: HepG2 Attagene TRANS-FACTORIAL CAR reporter
Outline: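 HepG2 cells transiently transfected with multiplexed GAL4-UAS reporter units expressing chimeric NR-Gal4 proteins; compound exposure 24 h. Reporter mRNA measured by RT-PCR, 6-FAM labelling, HpaI digestion and capillary electrophoresis; gain-of-signal fitted against DMSO baseline.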

[10] = target: Steroid hormone receptor ERR1 (Homo sapiens) (UniProt P11474); test: ATG_ERRa_TRANS: Attagene TRANS-FACTORIAL HepG2 Assay for human Estrogen-Related Receptor alpha (ERRa) (AID 2282971; active means hit-call score of the fitted dose curve at least 0.9, where 1 is the maximum); details: HepG2 Attagene TRANS reporter, ERRa transactivation
Outline: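 HepG2 cells transiently transfected with multiplexed GAL4-UAS reporter units reading chimeric ERRa-Gal4 activity; 24 h compound exposure. Reporter mRNA measured by RT-PCR, 6-FAM labelling, HpaI digest and capillary electrophoresis; gain of signal fitted versus DMSO baseline.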

[11] = target: X-box-binding protein 1 (Homo sapiens) (UniProt P17861); test: ATG_Xbp1_CIS: Attagene CIS-FACTORIAL HepG2 Assay for human X-box Binding Protein 1 (XBP1) (AID 2282972); details: HepG2 XBP1 cis-element reporter, Attagene multiplex; actives raise or lower the signal
Outline: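 HepG2 cells transiently transfected with cis-regulated multiple reporter transcription units; endogenous transcription factor activity measured 24 hours after chemical dosing. Reporter mRNA quantified by RT-PCR, 6-FAM primer extension, HpaI digestion and capillary electrophoresis; bidirectional fitting versus DMSO.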

[12] = ATG_M_19_TRANS: Attagene TRANS-FACTORIAL HepG2 Assay for M19 Transcription Factor (Internal Marker) (AID 2282974; active means hit-call score of the fitted dose curve at least 0.9, where 1 is the maximum); details: HepG2 Attagene TRANS-FACTORIAL M19 internal marker reporter
Outline: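 HepG2 transiently transfected with GAL4-UAS multiplex reporter constructs, exposed 24 h; reporter RNA quantified by RT-PCR, 6-FAM labeling, HpaI digestion and capillary electrophoresis; internal background marker fitted upward versus DMSO.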

[13] = ATG_GAL4_TRANS: Attagene TRANS-FACTORIAL HepG2 Assay for GAL4 (Internal Marker) (AID 2282976; active means hit-call score of the fitted dose curve at least 0.9, where 1 is the maximum); details: HepG2 Attagene TRANS GAL4 internal marker reporter
Outline: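 HepG2 cells transiently transfected with multiplexed GAL4-UAS reporter constructs were dosed for 24 h. Reporter mRNA was measured by RT-PCR, 6-FAM primer extension, HpaI digestion and capillary electrophoresis, and gain of signal was fitted relative to DMSO.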

[14] = target: Estrogen-related receptor gamma (Homo sapiens) (UniProt P62508); test: ATG_ERRg_TRANS: Attagene TRANS-FACTORIAL HepG2 Assay for human Estrogen-Related Receptor gamma (ERRg) (AID 2282977; active means hit-call score of the fitted dose curve at least 0.9, where 1 is the maximum;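 further: hits increase reporter signal over DMSO so potencies reflect activators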); details: HepG2 Attagene TRANS reporter, ERRg transactivation
Outline: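 Transient HepG2 transfectants, 24 h compound exposure, GAL4-UAS reporter mRNA by RT-PCR/6-FAM labelling/capillary electrophoresis; positive direction vs DMSO.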

[15] = target: Oxysterols receptor LXR-alpha (Homo sapiens) (UniProt Q13133); test: ATG_LXRa_TRANS: Attagene TRANS-FACTORIAL HepG2 Assay for human Liver X Receptor alpha (LXRa) (AID 2282980; active means hit-call score of the fitted dose curve at least 0.9, where 1 is the maximum); details: HepG2 Attagene TRANS reporter, LXRa transactivation
Outline: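 HepG2 cells were transiently transfected with multiplexed reporter units driven by chimeric LXRa–GAL4 fusion proteins, then dosed for 24 h. Reporter mRNA was quantified by RT-PCR, fluorescent labelling and capillary electrophoresis; gain of signal fitted against DMSO baseline.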

[16] = target: Bile acid receptor (Homo sapiens) (UniProt Q96RI1); test: ATG_FXR_TRANS: Attagene TRANS-FACTORIAL HepG2 Assay for Farnesoid X Receptor (FXR) (AID 2282979; active means hit-call score of the fitted dose curve at least 0.9, where 1 is the maximum;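 further: hits raise reporter mRNA above DMSO so AC50 marks FXR activation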); details: HepG2 Attagene TRANS FXR-GAL4 reporter transcription
Outline: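 HepG2 cells transiently transfected with reporter constructs in which a chimeric FXR-GAL4 protein drives a GAL4-UAS reporter; 24 h compound exposure. Reporter mRNA measured by RT-PCR, FAM labelling, HpaI digestion and capillary electrophoresis; gain-of-signal versus DMSO.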

[17] = target: Estrogen receptor (Homo sapiens) (UniProt P03372); test: ATG_ERa_TRANS: Attagene TRANS-FACTORIAL HepG2 Assay for human Estrogen Receptor alpha (ERa) (AID 2282970; active means hit-call score of the fitted dose curve at least 0.9, where 1 is the maximum); details: HepG2 Attagene TRANS ERa GAL4 reporter, mRNA
Outline: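 HepG2 cells transiently transfected with multiplexed GAL4-UAS reporter units; ERa activity read via exogenous chimeric NR-Gal4 protein. After 24 hour compound exposure, reporter mRNA measured by RT-PCR with 6-FAM labelling and capillary electrophoresis; gain-of-signal fitted relative to DMSO.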

[18] = target: Glucocorticoid receptor (Homo sapiens) (UniProt P04150); test: ATG_GR_TRANS: Attagene TRANS-FACTORIAL HepG2 Assay for human Glucocorticoid Receptor (GR) (AID 2282978; active means hit-call score of the fitted dose curve at least 0.9, where 1 is the maximum;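 further: activators score as hits since higher reporter transcript over DMSO is fitted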); details: HepG2 Attagene TRANS GR reporter, mRNA transcription
Outline: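 HepG2 cells transiently transfected with GAL4-UAS reporter units and exogenous GR-Gal4 chimera, dosed 24 h. Reporter mRNA by RT-PCR, FAM labeling, HpaI digest and capillary electrophoresis; gain-of-signal fit versus DMSO.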

Transcription factor Sp1 (Homo sapiens), sequence (P08047 whole entry, looked up): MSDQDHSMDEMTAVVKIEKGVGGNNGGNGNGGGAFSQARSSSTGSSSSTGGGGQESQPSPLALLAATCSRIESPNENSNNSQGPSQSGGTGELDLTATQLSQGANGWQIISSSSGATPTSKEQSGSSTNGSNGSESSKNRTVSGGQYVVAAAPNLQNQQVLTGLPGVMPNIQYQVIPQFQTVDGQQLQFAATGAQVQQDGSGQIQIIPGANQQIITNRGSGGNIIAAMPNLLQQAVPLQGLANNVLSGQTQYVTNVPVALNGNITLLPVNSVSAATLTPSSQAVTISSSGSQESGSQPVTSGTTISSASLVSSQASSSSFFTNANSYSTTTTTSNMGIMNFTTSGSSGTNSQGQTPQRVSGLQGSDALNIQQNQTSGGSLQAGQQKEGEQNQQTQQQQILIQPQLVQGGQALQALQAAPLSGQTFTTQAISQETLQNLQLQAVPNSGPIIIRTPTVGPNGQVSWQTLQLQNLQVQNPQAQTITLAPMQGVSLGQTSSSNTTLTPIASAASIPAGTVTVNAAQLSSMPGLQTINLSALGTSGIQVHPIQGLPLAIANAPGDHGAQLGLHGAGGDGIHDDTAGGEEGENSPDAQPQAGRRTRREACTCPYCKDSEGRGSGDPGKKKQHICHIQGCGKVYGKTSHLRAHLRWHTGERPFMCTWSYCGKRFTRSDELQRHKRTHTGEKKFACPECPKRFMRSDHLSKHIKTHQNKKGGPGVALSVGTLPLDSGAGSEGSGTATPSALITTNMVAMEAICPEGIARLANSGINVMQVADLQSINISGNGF
Nuclear receptor subfamily 1 group I member 3 (Homo sapiens), sequence (Q14994 whole entry, looked up, the tested form may be a part): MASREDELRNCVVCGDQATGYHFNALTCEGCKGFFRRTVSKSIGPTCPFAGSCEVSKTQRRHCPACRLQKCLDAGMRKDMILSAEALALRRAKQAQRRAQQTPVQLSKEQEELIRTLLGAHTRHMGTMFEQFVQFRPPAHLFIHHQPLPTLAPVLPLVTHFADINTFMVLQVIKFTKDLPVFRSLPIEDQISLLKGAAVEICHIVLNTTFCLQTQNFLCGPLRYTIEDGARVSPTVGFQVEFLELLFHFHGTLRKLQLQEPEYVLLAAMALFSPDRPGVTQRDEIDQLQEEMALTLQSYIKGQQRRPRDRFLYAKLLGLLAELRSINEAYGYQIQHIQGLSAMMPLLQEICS
Signal transducer and activator of transcription 3 (Homo sapiens), sequence (P40763 whole entry, looked up): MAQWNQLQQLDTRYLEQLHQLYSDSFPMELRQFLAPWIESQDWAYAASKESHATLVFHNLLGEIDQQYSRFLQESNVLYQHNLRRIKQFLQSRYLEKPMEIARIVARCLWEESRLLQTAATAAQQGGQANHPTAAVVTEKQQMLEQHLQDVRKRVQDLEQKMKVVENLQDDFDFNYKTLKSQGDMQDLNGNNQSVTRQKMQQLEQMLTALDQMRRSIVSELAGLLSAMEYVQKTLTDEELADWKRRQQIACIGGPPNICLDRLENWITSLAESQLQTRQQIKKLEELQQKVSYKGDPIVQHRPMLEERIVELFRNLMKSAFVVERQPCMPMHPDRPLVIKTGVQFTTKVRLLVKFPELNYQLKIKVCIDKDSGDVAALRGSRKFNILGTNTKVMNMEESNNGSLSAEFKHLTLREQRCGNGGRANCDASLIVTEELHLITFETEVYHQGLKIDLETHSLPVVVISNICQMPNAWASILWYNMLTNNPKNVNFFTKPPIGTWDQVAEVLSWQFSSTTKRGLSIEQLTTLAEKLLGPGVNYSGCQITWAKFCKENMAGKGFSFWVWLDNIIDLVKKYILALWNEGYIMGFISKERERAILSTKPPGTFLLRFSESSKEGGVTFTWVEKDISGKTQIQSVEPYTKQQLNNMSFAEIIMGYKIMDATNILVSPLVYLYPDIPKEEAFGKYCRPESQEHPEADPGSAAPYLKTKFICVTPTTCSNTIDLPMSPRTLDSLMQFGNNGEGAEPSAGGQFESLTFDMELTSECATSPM
Oxysterols receptor LXR-alpha (Homo sapiens), sequence (Q13133 whole entry, looked up, the tested form may be a part): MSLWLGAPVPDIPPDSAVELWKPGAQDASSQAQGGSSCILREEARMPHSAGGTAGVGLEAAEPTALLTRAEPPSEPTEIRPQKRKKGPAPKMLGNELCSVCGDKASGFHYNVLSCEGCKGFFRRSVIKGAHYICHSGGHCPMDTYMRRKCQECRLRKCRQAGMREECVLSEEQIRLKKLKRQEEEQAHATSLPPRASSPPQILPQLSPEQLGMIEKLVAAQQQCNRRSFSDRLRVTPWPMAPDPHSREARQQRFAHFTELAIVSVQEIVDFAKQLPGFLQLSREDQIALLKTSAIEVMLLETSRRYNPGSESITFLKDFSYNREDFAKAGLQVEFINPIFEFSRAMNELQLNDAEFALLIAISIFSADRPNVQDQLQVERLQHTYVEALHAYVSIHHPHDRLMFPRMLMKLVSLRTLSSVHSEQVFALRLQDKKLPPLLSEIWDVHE
X-box-binding protein 1 (Homo sapiens), sequence (P17861 whole entry, looked up): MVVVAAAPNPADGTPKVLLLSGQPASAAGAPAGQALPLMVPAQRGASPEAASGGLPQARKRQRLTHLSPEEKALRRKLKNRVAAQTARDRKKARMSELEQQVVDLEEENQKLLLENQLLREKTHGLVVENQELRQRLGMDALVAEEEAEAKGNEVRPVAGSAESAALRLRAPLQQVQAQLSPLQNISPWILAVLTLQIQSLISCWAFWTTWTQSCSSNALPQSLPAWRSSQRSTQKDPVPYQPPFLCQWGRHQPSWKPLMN
Steroid hormone receptor ERR1 (Homo sapiens), sequence (P11474 whole entry, looked up, the tested form may be a part): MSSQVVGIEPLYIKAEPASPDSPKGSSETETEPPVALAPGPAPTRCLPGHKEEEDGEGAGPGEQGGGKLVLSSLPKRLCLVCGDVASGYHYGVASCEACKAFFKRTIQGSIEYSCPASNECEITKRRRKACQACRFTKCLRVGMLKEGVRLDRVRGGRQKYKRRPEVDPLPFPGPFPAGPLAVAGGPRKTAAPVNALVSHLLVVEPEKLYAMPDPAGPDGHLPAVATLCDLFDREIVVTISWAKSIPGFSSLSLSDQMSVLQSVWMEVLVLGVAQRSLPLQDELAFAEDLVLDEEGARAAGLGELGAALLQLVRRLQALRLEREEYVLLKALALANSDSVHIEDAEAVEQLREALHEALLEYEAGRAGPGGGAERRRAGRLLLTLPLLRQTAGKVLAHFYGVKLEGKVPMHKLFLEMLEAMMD
Estrogen receptor (Homo sapiens), sequence (P03372 whole entry, looked up, the tested form may be a part): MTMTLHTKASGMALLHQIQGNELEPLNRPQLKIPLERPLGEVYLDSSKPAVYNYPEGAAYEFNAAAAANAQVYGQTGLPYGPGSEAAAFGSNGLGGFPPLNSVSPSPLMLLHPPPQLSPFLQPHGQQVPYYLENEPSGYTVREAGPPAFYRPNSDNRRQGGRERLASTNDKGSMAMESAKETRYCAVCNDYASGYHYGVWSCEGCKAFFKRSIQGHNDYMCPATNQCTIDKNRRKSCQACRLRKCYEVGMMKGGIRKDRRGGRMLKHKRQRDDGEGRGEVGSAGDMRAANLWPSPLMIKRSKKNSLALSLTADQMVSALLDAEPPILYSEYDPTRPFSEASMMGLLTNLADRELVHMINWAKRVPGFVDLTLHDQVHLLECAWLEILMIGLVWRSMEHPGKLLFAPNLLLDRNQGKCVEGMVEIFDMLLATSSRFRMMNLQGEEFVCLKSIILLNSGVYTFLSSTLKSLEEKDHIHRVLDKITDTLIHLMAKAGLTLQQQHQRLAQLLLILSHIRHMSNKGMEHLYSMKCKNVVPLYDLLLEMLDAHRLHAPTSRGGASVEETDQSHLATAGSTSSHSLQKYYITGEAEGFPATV
Glucocorticoid receptor (Homo sapiens), sequence (P04150 whole entry, looked up, the tested form may be a part): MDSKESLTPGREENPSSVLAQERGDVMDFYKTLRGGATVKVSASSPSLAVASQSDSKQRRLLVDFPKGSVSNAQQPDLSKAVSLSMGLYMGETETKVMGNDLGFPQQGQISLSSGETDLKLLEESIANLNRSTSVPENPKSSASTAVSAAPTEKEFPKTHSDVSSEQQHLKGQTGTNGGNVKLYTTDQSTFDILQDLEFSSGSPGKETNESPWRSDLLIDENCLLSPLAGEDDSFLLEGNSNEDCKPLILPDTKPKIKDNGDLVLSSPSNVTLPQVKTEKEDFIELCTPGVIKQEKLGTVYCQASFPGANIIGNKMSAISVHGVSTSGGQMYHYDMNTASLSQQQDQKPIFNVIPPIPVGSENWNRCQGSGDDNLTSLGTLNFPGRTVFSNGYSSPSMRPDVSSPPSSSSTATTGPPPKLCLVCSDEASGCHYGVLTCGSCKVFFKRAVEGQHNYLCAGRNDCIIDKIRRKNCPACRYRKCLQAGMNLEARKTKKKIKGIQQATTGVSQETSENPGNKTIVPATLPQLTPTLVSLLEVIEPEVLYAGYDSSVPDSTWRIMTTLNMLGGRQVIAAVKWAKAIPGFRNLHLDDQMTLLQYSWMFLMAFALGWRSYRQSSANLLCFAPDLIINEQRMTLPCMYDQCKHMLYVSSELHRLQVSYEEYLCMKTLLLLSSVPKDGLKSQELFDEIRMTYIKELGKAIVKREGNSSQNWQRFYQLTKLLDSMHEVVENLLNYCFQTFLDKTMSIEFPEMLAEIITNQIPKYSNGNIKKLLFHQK
Estrogen-related receptor gamma (Homo sapiens), sequence (P62508 whole entry, looked up, the tested form may be a part): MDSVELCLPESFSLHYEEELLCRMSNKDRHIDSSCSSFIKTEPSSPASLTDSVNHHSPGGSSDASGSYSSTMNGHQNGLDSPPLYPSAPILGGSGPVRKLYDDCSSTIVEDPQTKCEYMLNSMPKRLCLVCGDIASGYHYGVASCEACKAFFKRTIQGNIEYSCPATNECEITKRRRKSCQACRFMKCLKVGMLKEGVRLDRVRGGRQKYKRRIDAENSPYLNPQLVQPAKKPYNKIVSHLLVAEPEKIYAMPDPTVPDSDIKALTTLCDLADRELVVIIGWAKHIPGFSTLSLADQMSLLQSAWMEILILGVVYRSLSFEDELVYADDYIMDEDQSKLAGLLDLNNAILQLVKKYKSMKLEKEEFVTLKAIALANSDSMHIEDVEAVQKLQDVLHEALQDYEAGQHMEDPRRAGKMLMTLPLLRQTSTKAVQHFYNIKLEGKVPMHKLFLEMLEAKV

| SMILES | outcome [1] | outcome [2] | outcome [3] | outcome [4] | outcome [5] | outcome [6] | AC50 [7] | outcome [8] | outcome [9] | outcome [10] | outcome [11] | outcome [12] | outcome [13] | outcome [14] | outcome [15] | outcome [7] | outcome [16] | outcome [17] | outcome [18] |
| --- | --- | --- | --- | --- | --- | --- | --- | --- | --- | --- | --- | --- | --- | --- | --- | --- | --- | --- | --- |
| O=C(CCl)NCO | inactive | inactive | inactive | inactive | inactive | inactive | 765 nM (active) | inactive | inactive | inactive | inactive | inactive | inactive | inactive | inactive | – | – | – | – |
| FC(F)OCC(F)(F)C(F)(F)F | inactive | inactive | inactive | inactive | inactive | inactive | – | inactive | – | inactive | inactive | – | inactive | – | – | inactive | inactive | – | – |
| O=C=Nc1ccc(Cl)cc1 | – | inactive | inactive | inactive | inactive | inactive | – | inactive | inactive | – | inactive | inactive | inactive | – | inactive | inactive | – | inactive | – |
| C=CCCl | inactive | inactive | inactive | inactive | inactive | inactive | – | inactive | inactive | – | inactive | inactive | – | – | inactive | inactive | – | inactive | inactive |

— PubChem BioAssay (EPA / NIEHS)
